# aSyn 5UTR act: Activators via SNCA 5'UTR binding, MLPCN. AID 1814, 2009. 300,000 tested, 7.1% active. alpha-synuclein 5'UTR reporter, activators screen. activity score, % (tested at 7.5 µM), hits read low; in the data active = activity score below about -60%
# Starred values were filed as active, the others as inactive. Only a sample is shown.
SMILES,aSyn 5UTR act
Cc1ccc(O)c(CNc2cnc3ccccc3c2)c1,-99.7*
Cc1cc(NC(=O)c2ccc([N+](=O)[O-])cc2)no1,-130.3*
COc1ccccc1NC(=S)N(Cc1ccco1)Cc1cc2cc(C)c(C)cc2[nH]c1=O,91.0
COc1ccccc1OCCNC(=O)c1ccc2c(c1)OCCO2,-68.5*
C=CCn1c(C)cc(C(=O)CSc2nc3ccccc3[nH]2)c1C,59.3
COc1cccc(-c2nnc(SCc3ccc(C#N)cc3)n2Cc2ccco2)c1,42.7
CS(=O)(=O)N1CCN(c2ccc(NC(=O)c3ccccc3)cc2)CC1,-123.5*
O=C(N/N=C/c1cccc(F)c1)c1cc(-c2ccco2)nc2ccccc12,-120.2*
O=C(Nc1cc(C(F)(F)F)ccc1Cl)C(Sc1nnc(-c2cccs2)o1)c1ccccc1 (configuration not stated),-108.5*
CCOc1ccc(NC(=S)NNC(=O)c2cc(Br)ccc2Cl)cc1,-108.6*
COc1ccc(Cc2nc(-c3ccccn3)no2)cc1,-120.4*
CC/C(=N\NC(=O)c1ccoc1C)c1ccc(C)o1,-155.0*
CCN(CC)c1ccc(/C=N/NC(=O)c2ccoc2C)cc1,-95.4*
COc1cccc(C(=O)N/N=C(/c2ccccc2)c2ccccn2)c1,73.0
Nc1nc(CSCc2ccccc2)nc(N2CCOCC2)n1,-67.2*
COc1ccccc1C(=O)COC(=O)c1ccc(N(C)C)cc1,-218.5*
COc1ccc2c(c1)Cc1sc(NC(=O)c3cccnc3)nc1-2,-63.0*
O=C(N/N=C/c1ccc2c(c1)OCO2)c1ccc2c(c1)OCCO2,-136.1*
COc1ccc(-c2ccc(SCC(=O)Nc3nnc(C)s3)nn2)cc1,-87.4*
Nc1ccccc1C(=O)Nc1cccc2ccccc12,-204.4*
COc1ccccc1NC(=O)C/C(C)=N/NC(=O)c1ccccn1,-102.7*
CCCC(=O)N1CCN(c2nc3ccc(Cl)cc3s2)CC1,-139.0*
Cc1c(C(=O)N2CCCCC2)oc2ccc(Br)cc12,-137.7*
c1ccc(-c2noc(COc3ccc4c(c3)OCO4)n2)cc1,-192.4*
COc1ccc(C(=O)Nc2cc(OC)c(Cl)cc2OC)cc1,-119.9*
SMILES,aSyn 5UTR act
O=C(NCCc1ccccc1)c1coc(=O)c(Br)c1,-77.0*
CC(Oc1cccc(Cl)c1)C(=O)Nc1nc(-c2ccccn2)cs1 (configuration not stated),63.7
CC(=O)Nc1cccc(C(=O)NCCc2ccco2)c1,-75.7*
Cc1sc(=NC(=O)c2ccco2)n(C)c1-c1ccc(Cl)cc1,-101.3*
C#CCn1cc(/C=N/Nc2nc3ccccc3[nH]2)c2ccccc21,-383.3*
COc1cc(Cl)c(C)cc1NC(=O)c1cccc(OC)c1OC,-137.3*
COc1ccc(-c2cn3cccnc3n2)cc1F,-107.7*
CC(C)c1nnc(NC(=O)c2nc(S(=O)(=O)Cc3ccccc3F)ncc2Cl)s1,-72.1*
COc1ccc(/C=C2\SC(=O)N(CCNC(=O)C3CC4C=CC3C4)C2=O)cc1 (configuration not stated),-194.3*
CCCCC1(C)Nc2ccccc2-c2nc3ccccc3n21 (configuration not stated),-146.4*
O=C(Nc1nc(-c2nc3ccccc3s2)cs1)c1ccc(S(=O)(=O)N2CCOCC2)cc1,-75.2*
CCCCCN=Cc1c(C)[nH]n(-c2nc3ccccc3s2)c1=O,62.5
COc1ccc(NC(=O)Nc2cccc(OC)c2)cc1,-134.0*
C(=N\Nc1ccc2ccccc2n1)/c1ccc2c(c1)OCCO2,108.4
Cc1ccc(-c2nc(NCc3cccnc3)c3ccccc3n2)cc1,-78.3*
S=C(NCc1ccco1)Nc1ccc(Cl)cc1Cl,-107.8*
COc1ccc(NC(=S)NC(=O)c2ccccc2)cn1,-137.8*
Cn1c(O)c(N=NC(=S)Nc2ccccc2F)c2cc(S(=O)(=O)N3CCOCC3)ccc21,94.9
CC(=O)Nc1ccc(S(=O)(=O)NC2=C(N3CCN(C)CC3)C(=O)c3ccccc3C2=O)cc1,70.6
C/C(=N\OCc1cccc(C(=O)O)c1)c1ccc(Cl)cc1,104.4
CN1C(=O)/C(=C\c2ccc(N(C)C)cc2)OC1=S,-67.5*
Cc1ccc2cc3cc(C(=O)N4CCCCC4C)oc3nc2c1 (configuration not stated),-199.7*
CCCCSc1nc2c(cnn2-c2ccccc2)c(=O)n1N,-118.9*
O=C(Cc1cccs1)N/N=C/C(Br)=C/c1ccccc1,-257.8*
O=C(Cn1cnc2ccccc21)c1ccc(Cl)cc1,-70.9*
SMILES,aSyn 5UTR act
N#Cc1nc(-c2cccc3ccccc23)oc1N1CCCCC1,-155.1*
Clc1ccc(-c2noc(CCCc3ccccc3)n2)cc1,-97.3*
O=C(Nc1nncs1)c1ccc2c(c1)OCO2,-83.2*
CC1CCN(S(=O)(=O)N2CCC(C(=O)NC3CCCC3)CC2)CC1,-96.8*
N#CCc1nc(CSc2nc3ccccc3s2)cs1,-115.7*
Cc1cccnc1NC(=O)Nc1ccc(F)cc1,-144.1*
Cc1ccc2nc(SC(C)C(=O)N3CCOCC3)[nH]c2c1 (configuration not stated),-94.4*
CCOc1ccc(N2Cc3ncccc3C2=O)cc1,-103.1*
CC1(C)CC(=O)c2ccc(OCc3ccc([N+](=O)[O-])cc3)cc2O1,-150.9*
COC(=O)c1ccc(/C=C/C(=O)c2cccc(OC)c2)cc1,-70.7*
FC(F)Oc1ccc(C2N=C(c3ccccc3)NO2)cc1 (configuration not stated),-199.0*
c1ccc(-c2ccc3ccccc3n2)cc1,-191.4*
Fc1ccc(-c2nnc(Cc3ccc(Cl)cc3)o2)cc1,-85.9*
CCc1cc2c(=O)n(-c3ccc(Br)cc3)cnc2s1,-160.3*
Cc1nc(C)c(-c2csc(Nc3cccc(O)c3)n2)s1,-155.7*
O=C1c2ccccc2C(=O)c2[nH]c(=O)[nH]c21,93.0
CCOC(=O)Cc1csc(-n2sc3ccccc3c2=O)n1,-88.7*
Cc1ccc2nc3sc(C(=O)NCc4ccco4)c(N)c3cc2c1,-126.5*
O=C(CCC(=O)c1ccc[nH]1)c1ccc(Cl)cc1,-115.8*
CCCCn1nnc(NC(=S)NC(=O)c2cccs2)n1,-114.1*
Cc1ccc(C(=O)NC(=C(Cl)Cl)S(=O)(=O)c2ccc(C)cc2)cc1,-72.2*
Brc1ccc(-c2csc(N3CCOCC3)n2)cc1,-131.9*
O=C1C(Cl)=C(NCCN2CCCCC2)C(=O)c2ccccc21,54.0
CN1CCc2c(sc(NC(=O)C3COc4ccccc4O3)c2C(N)=O)C1 (configuration not stated),-116.8*
CC(=O)c1ccc(NC(=O)CCOc2cc(C)ccc2C)cc1,-91.1*
SMILES,aSyn 5UTR act
COc1cc(SC)ccc1C(=O)Nc1ncc(Cl)cc1Cl,-90.8*
CC(C)C(=O)Nc1nnc(NC(=S)Nc2ccccc2)s1,-126.6*
Cc1cc(N)ccc1N=Nc1c(C)n(C)n(-c2ccccc2)c1=O,-73.2*
CCCN1CCC(=NNc2ccc(S(=O)(=O)N3CCOCC3)cc2[N+](=O)[O-])CC1,64.1
C=CCNC(=O)C1CC(=O)N(c2ccc(OCc3ccc(F)cc3)cc2)C1 (configuration not stated),-95.3*
O=C(COn1nnc2ccccc21)N1CCN(Cc2ccccc2)CC1,-65.7*
Cc1ccc(CC(=O)c2ccc(Cl)cc2)cc1,-83.3*
O=C(Oc1ccc(-c2ccccc2)cc1)N1CCOCC1,-103.8*
O=C(Nc1ccnc(=O)[nH]1)c1sc2ccccc2c1Cl,-111.1*
CC(=O)O[C@@]12CO[C@@H]1C[C@H](O)[C@@]1(C)C(=O)[C@H](O)C3=C(C)[C@@H](OC(=O)[C@H](O)[C@@H](NC(=O)OC(C)(C)C)c4ccccc4)C[C@](O)([C@@H](OC(=O)c4ccccc4)[C@H]21)C3(C)C,71.8
COc1cc(SC)ccc1C(=O)Nc1nc2ccccc2[nH]1,131.5

# Compound activity: PubChem, Broad Institute
